Legend:
Test in all cases: log2 ratio of Biotin-Ahx-Ub-VS probe labelling (fragment/DMSO); higher = less target engagement (more negative = stronger competition), active = hit call of the paper (q ≤ 0.05, log2 ratio ≤ -1)
Settings in all cases: compound concentration: 200 uM; treatment time: 3 h
USP9X = USP9X (UniProt Q93008)
Method in brief: (§1)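 HEK293T lysate (495 µg per sample, in Tris/CHAPS/IGEPAL buffer with protease inhibitors) was treated in triplicate with fragment at 200 µM or with DMSO for 3 h. It was then treated with Biotin-Ahx-Ub-VS (0.5 µM final) for 1 h. Labelled DUBs were NeutrAvidin-enriched, digested with LysC and trypsin, and run by diaPASEF LC-MS/MS. Spectronaut label-free quantities were global-median-normalised. Values are average log2 ratios fragment/DMSO by unpaired t-test, using proteins with ≥2 unique peptides.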

UniProt O00487 = target: UniProt O00487
Sequence of UniProt O00487 (O00487 whole entry): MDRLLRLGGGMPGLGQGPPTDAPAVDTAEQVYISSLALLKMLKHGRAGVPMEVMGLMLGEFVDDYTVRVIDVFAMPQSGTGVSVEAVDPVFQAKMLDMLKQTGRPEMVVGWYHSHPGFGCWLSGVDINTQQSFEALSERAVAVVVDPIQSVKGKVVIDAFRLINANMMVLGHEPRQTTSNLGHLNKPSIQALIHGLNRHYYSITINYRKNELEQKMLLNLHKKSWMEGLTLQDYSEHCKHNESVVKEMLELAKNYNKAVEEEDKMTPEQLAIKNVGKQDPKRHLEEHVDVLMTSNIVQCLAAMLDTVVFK
Method in brief: as §1

UniProt O00507 = target: UniProt O00507
Method in brief: as §1

UniProt P51784 = target: UniProt P51784
Sequence of UniProt P51784 (P51784 whole entry): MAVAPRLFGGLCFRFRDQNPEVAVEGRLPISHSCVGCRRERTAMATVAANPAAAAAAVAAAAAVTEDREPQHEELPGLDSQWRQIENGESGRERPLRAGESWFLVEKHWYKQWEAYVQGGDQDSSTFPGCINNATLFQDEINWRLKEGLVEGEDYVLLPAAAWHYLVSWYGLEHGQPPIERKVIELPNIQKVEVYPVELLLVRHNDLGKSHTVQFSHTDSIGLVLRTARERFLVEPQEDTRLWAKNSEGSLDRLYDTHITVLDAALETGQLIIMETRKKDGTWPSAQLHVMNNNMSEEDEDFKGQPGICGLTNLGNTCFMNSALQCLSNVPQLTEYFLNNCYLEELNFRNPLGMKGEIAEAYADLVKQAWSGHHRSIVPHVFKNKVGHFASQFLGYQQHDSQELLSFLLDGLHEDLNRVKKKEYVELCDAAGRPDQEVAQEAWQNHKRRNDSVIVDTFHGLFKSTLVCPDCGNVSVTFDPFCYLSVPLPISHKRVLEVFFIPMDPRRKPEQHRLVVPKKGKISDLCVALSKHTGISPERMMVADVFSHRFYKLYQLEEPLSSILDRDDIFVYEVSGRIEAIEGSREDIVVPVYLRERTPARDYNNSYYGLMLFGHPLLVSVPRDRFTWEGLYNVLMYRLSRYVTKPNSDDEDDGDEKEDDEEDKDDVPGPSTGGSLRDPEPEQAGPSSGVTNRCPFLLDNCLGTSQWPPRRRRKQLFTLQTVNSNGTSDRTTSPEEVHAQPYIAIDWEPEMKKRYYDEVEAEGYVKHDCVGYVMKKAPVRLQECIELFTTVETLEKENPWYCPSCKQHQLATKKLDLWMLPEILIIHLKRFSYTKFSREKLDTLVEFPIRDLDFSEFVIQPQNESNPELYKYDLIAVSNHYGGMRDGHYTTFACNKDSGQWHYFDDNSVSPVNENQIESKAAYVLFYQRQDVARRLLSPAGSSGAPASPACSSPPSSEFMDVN
Method in brief: as §1

UniProt Q5T2D3 = target: T1, UniProt Q5T2D3
T1 sequence (whole entry): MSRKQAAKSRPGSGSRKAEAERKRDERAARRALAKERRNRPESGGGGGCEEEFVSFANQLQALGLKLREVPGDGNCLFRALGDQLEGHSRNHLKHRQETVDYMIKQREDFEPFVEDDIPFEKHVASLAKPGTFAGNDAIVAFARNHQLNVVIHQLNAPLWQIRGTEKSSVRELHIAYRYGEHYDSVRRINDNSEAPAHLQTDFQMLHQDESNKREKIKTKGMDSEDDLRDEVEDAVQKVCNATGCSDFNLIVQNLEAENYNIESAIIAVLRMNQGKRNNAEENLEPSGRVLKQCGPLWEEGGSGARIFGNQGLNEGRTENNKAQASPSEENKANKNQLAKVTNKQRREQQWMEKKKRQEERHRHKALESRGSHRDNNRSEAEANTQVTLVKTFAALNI
Method in brief: as §1

UniProt Q8TE49 = target: T2, UniProt Q8TE49
T2 sequence (whole entry): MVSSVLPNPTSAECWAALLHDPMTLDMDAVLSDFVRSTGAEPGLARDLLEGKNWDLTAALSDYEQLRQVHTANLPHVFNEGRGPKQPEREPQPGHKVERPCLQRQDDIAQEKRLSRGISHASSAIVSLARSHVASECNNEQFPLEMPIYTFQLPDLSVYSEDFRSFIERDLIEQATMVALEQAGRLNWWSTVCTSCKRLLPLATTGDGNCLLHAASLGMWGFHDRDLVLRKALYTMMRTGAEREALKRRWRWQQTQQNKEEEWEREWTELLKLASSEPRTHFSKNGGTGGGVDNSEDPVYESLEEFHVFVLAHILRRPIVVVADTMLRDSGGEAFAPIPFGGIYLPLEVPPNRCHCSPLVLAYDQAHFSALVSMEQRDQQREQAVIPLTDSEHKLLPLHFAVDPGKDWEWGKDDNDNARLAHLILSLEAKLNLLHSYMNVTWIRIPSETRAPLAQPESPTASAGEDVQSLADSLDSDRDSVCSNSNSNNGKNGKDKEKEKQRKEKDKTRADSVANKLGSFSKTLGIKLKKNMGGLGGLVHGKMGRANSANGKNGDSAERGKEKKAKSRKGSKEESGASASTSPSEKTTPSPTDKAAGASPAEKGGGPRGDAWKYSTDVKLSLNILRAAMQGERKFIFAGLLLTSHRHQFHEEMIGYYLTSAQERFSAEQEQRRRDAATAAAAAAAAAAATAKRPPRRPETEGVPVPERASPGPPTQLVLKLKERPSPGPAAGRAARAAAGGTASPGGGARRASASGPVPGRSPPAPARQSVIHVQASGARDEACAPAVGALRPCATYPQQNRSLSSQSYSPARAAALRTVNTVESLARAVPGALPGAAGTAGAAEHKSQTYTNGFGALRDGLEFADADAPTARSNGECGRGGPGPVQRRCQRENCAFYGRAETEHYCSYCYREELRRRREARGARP
Method in brief: as §1

UniProt Q9P2H5 = target: T3, UniProt Q9P2H5
T3 sequence (whole entry): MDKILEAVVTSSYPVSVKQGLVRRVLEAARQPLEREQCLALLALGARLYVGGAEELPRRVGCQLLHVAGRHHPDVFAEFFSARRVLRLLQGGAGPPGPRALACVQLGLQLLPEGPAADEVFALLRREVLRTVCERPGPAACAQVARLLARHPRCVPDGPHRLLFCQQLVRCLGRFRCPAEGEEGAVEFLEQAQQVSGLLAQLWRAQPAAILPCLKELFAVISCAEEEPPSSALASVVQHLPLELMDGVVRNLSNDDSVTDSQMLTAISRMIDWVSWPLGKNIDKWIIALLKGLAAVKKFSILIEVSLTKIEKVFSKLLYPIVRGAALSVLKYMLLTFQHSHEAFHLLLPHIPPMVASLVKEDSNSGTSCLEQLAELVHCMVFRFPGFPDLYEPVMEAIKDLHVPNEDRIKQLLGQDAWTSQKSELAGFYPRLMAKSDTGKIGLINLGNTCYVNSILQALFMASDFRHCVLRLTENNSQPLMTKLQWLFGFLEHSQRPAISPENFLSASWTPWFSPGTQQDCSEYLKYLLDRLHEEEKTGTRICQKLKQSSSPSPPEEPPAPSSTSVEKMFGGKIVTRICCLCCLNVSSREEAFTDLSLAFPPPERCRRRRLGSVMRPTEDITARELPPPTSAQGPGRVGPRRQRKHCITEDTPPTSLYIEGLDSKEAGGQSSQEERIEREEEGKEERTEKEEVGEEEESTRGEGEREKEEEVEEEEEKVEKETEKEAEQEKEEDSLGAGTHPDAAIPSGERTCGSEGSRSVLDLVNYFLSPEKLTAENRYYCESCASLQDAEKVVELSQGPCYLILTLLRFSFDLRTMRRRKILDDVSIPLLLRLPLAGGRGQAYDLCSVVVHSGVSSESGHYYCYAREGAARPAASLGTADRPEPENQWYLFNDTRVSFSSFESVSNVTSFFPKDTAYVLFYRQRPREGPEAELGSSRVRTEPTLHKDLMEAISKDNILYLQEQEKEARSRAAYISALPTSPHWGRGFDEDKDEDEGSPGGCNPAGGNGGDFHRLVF
Method in brief: as §1

UniProt Q9UGI0 = target: T4, UniProt Q9UGI0
T4 sequence (whole entry): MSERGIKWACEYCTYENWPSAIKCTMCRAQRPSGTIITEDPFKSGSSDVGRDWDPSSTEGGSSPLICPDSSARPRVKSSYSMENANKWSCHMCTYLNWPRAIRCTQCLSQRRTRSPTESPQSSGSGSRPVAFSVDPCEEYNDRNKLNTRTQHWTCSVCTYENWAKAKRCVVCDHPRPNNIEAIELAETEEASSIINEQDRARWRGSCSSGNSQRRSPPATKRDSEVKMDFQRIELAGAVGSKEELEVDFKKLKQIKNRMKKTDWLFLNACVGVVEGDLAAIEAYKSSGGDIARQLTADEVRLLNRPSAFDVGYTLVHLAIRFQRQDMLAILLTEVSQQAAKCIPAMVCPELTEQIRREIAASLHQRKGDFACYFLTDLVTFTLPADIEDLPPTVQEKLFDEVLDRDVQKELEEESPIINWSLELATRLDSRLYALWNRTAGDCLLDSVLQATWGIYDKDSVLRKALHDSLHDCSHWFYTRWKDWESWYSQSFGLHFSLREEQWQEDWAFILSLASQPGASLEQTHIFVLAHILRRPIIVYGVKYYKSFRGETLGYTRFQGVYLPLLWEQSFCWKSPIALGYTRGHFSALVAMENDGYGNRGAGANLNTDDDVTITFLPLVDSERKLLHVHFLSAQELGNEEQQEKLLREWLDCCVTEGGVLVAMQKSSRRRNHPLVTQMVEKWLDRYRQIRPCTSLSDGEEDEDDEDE
Method in brief: as §1

YOD1 = target: T5, YOD1 (UniProt Q5VVQ6)
T5 sequence (whole entry): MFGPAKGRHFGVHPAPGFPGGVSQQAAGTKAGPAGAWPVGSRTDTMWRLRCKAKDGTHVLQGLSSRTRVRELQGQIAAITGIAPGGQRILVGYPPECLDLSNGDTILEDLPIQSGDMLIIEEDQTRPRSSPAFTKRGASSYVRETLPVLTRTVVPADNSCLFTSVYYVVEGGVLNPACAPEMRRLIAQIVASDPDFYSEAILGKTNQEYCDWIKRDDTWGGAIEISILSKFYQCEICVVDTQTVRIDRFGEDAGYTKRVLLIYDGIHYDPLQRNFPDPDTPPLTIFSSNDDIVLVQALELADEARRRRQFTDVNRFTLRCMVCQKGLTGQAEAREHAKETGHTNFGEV
Method in brief: as §1

Measured: log2 ratio of Biotin-Ahx-Ub-VS probe labelling

Sequence of USP9X (Q93008 whole entry, the tested form may be a part): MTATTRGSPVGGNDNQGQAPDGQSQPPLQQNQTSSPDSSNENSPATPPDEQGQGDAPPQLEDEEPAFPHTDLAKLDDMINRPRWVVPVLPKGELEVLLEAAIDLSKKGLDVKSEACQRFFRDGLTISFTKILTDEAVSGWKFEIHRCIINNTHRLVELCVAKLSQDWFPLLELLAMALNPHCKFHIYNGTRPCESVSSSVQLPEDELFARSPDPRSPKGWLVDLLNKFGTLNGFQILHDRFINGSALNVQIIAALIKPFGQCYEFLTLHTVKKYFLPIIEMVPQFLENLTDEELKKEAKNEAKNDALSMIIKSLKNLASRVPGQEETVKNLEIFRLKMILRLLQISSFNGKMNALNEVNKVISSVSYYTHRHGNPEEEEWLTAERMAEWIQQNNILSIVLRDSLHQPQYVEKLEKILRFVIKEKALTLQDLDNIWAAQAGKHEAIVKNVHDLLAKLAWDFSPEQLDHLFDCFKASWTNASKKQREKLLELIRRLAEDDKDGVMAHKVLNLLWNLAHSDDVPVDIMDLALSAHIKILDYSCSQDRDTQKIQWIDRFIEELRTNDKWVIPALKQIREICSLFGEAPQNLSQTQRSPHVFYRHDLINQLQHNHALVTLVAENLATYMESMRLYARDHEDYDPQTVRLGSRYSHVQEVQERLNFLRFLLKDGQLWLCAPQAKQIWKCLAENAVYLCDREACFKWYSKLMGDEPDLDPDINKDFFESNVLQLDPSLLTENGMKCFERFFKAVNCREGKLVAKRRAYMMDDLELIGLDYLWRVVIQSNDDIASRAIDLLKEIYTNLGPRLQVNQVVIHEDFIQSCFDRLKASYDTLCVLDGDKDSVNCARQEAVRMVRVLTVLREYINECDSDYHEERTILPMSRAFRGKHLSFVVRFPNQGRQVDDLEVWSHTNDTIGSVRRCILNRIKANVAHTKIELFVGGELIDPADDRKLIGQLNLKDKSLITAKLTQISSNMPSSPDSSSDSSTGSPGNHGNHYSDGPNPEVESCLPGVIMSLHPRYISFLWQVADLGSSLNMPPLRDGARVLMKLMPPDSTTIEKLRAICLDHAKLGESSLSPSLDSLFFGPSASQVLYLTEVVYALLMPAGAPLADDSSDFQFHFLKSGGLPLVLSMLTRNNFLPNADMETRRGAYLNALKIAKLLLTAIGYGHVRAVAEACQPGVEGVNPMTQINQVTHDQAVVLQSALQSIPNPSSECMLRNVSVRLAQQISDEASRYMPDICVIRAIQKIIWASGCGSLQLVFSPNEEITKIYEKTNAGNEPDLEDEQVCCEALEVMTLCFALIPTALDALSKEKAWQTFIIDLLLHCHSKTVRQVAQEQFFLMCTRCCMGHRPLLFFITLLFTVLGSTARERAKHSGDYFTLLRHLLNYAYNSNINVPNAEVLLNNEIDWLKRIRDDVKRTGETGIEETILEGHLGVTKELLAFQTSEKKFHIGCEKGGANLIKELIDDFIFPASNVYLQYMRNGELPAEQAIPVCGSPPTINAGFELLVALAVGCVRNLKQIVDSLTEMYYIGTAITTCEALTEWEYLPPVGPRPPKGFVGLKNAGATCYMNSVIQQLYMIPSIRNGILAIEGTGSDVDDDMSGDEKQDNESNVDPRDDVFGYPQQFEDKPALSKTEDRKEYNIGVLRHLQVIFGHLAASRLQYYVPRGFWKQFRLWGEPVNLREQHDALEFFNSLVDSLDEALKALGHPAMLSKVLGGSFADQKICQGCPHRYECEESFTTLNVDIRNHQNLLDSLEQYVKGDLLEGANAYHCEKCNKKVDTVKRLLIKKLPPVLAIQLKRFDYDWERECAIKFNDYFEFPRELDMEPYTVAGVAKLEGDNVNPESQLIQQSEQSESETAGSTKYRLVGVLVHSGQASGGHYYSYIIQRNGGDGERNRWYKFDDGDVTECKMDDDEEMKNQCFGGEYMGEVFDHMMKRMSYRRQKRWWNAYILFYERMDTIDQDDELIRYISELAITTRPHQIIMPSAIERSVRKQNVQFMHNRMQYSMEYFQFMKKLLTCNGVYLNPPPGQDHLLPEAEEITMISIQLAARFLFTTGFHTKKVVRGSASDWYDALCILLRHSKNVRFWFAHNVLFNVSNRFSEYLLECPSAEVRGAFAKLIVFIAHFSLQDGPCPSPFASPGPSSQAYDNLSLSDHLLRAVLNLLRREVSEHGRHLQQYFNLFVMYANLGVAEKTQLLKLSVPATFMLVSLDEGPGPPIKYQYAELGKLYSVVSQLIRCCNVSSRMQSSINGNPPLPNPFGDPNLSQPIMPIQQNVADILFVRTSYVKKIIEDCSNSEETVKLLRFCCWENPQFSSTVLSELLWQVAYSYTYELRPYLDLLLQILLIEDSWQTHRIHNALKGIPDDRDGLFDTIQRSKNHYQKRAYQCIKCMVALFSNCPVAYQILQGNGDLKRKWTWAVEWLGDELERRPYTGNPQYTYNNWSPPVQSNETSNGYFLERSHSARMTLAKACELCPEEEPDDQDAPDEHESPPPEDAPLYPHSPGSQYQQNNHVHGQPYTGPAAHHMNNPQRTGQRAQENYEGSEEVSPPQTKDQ

O=C(CCl)Nc1cc2c(cc1Cl)OCCCO2
inactive: USP9X 0.118 | UniProt O00487 -0.147 | UniProt O00507 0.443 | UniProt P51784 0.0196 | UniProt Q5T2D3 0.0208 | UniProt Q8TE49 -0.506 | UniProt Q9P2H5 -0.0168 | UniProt Q9UGI0 -0.0467 | YOD1 0.361

— the supplement of paper PMC11732987, “Enantioselective OTUD7B fragment discovery through chemoproteomics screening and high-throughput optimisation” (Communications Chemistry, 2025)
